AHR activator – human AHR activation. P35869. AHR-responsive luciferase reporter cells, luminescence. activation, % at 5 µM. actives 2.5% (n = 320,000); in the data active = activation above about 47%;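 also: 0% = vehicle wells and 100% = reference agonist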
hgDAF12 agonist – agonists of H. glycines DAF-12 nuclear receptor; actives 1.8% (n = 370,000); AID 687014; HEK293 GAL4-hgDAF12 UAS-luciferase reporter, agonist luminescence; normalized to butyrate control; activation, % at 6.8 µM;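 active = activation above a cutoff set at the mean of all screened compounds plus 3 SD, cut at about 10% in these data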;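 also: 0% = DMSO wells and 100% = sodium butyrate wells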
DAX1 inh-1 – DAX1 (NR0B1) inhibition, primary screen; inhibition, % at 6.8 µM; actives 1.1% (n = 370,000); HEK293T StAR-luciferase reporter, SF-1/DAX-1 repression relief;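 active = inhibition above the mean over all tested compounds plus 3 SD, cut at about 3.6% in these data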;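 also: 0% = DAX-1 cells with DMSO and 100% = cells lacking DAX-1 with DMSO; higher inhibition means more luminescence from relief of DAX-1 repression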
hcDAF-12 act – activators of H. contortus DAF-12 nuclear receptor; AID 652067; activation, % at 6.8 µM; HEK293 hcDAF-12 lit1-tk-luc reporter, luminescence; 0% DMSO, 100% Δ7-dafachronic acid; actives 1.4% (n = 370,000);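 active = activation above the mean of all tested compounds plus 3 SD, cut at about 5.5% in these data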;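 also: 100% = response to 3 µM Δ7-dafachronic acid high control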
ssDAF-12 act – activates DAF-12 receptor from parasite S. stercoralis | actives 1% (n = 370,000) | activation, % at 6.8 µM | HEK293 ssDAF-12/GRIP1 lit1-tk-luc reporter, luminescence; % of 3 µM dafachronic acid response;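 active = activation above the mean over all tested compounds plus 3 SD, cut at about 0.9% in these data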;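 also: 0% = DMSO-only wells and 100% = 3 µM delta7-dafachronic acid wells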
DAX1 inh-2 – inhibits human nuclear receptor DAX1; AID 504766; actives 0.99% (n = 340,000); P51843; inhibition, % at 6.75 µM; HEK293 Gal4-DAX1 luciferase reporter, luminescence;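 active = inhibition above the mean over all tested compounds plus 3 SD, cut at about 4.2% in these data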;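 also: 0% = DAX1-transfected cells with DMSO and 100% = empty-vector control cells with DMSO; inhibition shows as a rise in luminescence from relieved DAX1 repression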
Target sequence (P51843 207-470 limits assumed): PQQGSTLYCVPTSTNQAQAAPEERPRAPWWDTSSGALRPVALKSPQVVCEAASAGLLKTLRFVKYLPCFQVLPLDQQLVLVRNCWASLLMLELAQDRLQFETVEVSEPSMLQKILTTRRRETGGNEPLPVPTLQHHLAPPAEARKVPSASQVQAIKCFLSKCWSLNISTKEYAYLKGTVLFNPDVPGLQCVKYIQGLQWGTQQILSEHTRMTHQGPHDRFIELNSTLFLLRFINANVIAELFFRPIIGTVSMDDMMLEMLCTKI
An asterisk follows results filed as active; nt = not tested or not shown. A selection: hits, their analogues and other compounds. The true share with any hit is near 5.7%.

SMILES | AHR activator | hgDAF12 agonist | DAX1 inh-1 | hcDAF-12 act | ssDAF-12 act | DAX1 inh-2
O=C(O)CCSCCCN1C(=O)c2cccc3cccc(c23)C1=O | 49* | -3 | 0 | 1 | -1 | 2
COc1ccccc1/C(O)=C(\C#N)c1nc2ccccc2[nH]1 | 48* | -1 | 0 | 2 | -1 | 3
Nc1nnc2cc(Cl)ccc2n1 | nt | 6 | -1 | -1 | -1 | 0
CC1CCN(C(=O)c2ccc(N3C(=O)c4ccccc4C3=O)cc2)CC1 | -4 | -1 | 0 | 1 | -1 | 1
CC(C)=CCc1c(O)cc2c(c1O)C(=O)CC(c1ccccc1)O2 (configuration not stated) | 51* | -4 | 0 | 4 | 0 | -1
COc1ccc(OC)c(/C=N/NC(=O)CCCC(=O)Nc2cccc(Br)c2)c1 | 70* | 3 | -1 | -2 | -1 | -1
C#CCN(C[C@@H]1[C@@H](OC(=O)NCc2ccccc2F)[C@@H](OC(=O)NCc2ccccc2F)CN(C(=O)OC(C)C)N1C(=O)OC(C)C)S(=O)(=O)c1ccc(C)cc1 | nt | -1 | -1 | 0 | -1 | 0
Cc1onc(-c2c(Cl)cccc2Cl)c1C(=O)Nc1nccs1 | 5 | 0 | -1 | -1 | -1 | 0
CCCNC(=O)c1cc2c3ccccc3n(C)c2s1 | 52* | 0 | -1 | 1 | -1 | -1
C(=C\c1ccccc1)/CSc1nnc(Cc2cccs2)n1-c1ccccc1 | nt | 1 | 0 | -1 | -1 | nt
O=C(Nc1ccc(Cl)cc1)c1cncs1 | 68* | 5 | 0 | 5 | 0 | 1
CCc1c(C)nc(SCC(=O)NNC(=O)c2ccco2)[nH]c1=O | 2 | 2 | 1 | 6.0* | 0 | 1
COc1ccccc1N1CCN(/N=C/c2cccc(O)c2)CC1 | 1 | 12* | 1 | 4 | 0 | 0
COc1ccc(/C(N)=N/OC(=O)c2ccc3c(c2)OCO3)cc1 | 2 | 6 | 0 | 6.0* | -1 | 1
CC(C)CCn1cnc2c(sc3nc4c(cc32)CSC(C)(C)C4)c1=O | -1 | -10 | -2 | -4 | -3 | 3
C/C(=N\Nc1nc(C)cc(C)n1)c1ccc(C)o1 | 27 | 0 | 0 | -1 | 0 | nt
O=C(Nc1ccccn1)c1cc2ccccc2cc1O | 68* | nt | nt | nt | nt | 3
c1ccc(N2CCN(c3nc4ccccc4n4nnnc34)CC2)cc1 | 73* | 3 | 0 | 2 | -1 | 0
Cn1cc(CCC(=O)NC2CC(C)(C)Cc3c2cnn3-c2ccc(F)cc2)cn1 (configuration not stated) | nt | -2 | 3 | -1 | 0 | 0
C=C1[C@H](C)CN(S(=O)C(C)(C)C)[C@H]1CCO (some centres not stated) | nt | -1 | 0 | -1 | -2 | nt
COc1cccc2cc(C(=O)NCc3ccccc3Cl)c(=O)oc12 | -2 | -1 | 0 | 2 | 0 | 1
CSc1ccccc1C(=O)OCC(=O)Nc1ccc(N2CCOCC2)cc1 | -1 | 3 | -1 | -1 | -1 | 1
Cc1nn(-c2ccccc2)c(N)c1N=Nc1ccc(Cl)cc1 | 6 | 18* | 2 | 3 | -1 | 3
Cc1ccc2nc(SCC(=O)N3CCN(C(=O)c4ccco4)CC3)[nH]c2c1 | 68* | 1 | -1 | 2 | 0 | 0
Cc1ccnc(NC(=O)c2ccc(S(=O)(=O)N3CCCCC3)cc2)c1 | -2 | 1 | 0 | -1 | -2 | 1
SMILES | AHR activator | hgDAF12 agonist | DAX1 inh-1 | hcDAF-12 act | ssDAF-12 act | DAX1 inh-2
C/C(=N\NC(=O)CC1N=C(Cc2ccccc2)NNC1=O)c1ccc(C)cc1 (configuration not stated) | 18 | 5 | 0 | -1 | -1 | 0
COc1cccc(-c2ncn(CCc3ccccc3OC)c2C(C)C)c1 | nt | -4 | -4 | -5 | -2 | nt
O=C(Nc1ccc2c(c1)OCCO2)c1cnc2n(c1=O)CCS2 | -7 | 9 | 3.7* | 4 | -1 | 2
O=c1c2ccccc2nc(-c2ccco2)n1/N=C/c1ccco1 | 62* | 1 | -1 | 1 | -1 | -1
CC1(C)Cc2nc3sc(C(=O)NCCCO)c(N)c3cc2CS1 | 22 | 7 | 1 | 1 | -1 | 5.0*
Cc1ccc(Cc2c(-c3ccc(C#N)cc3)nc3c(C)cc(Br)cn23)cc1 | nt | 4 | 0 | 0 | 1.0* | nt
Cc1ccc(-c2nc3ncccc3o2)cc1N | 67* | 7 | 1 | 5.8* | -1 | 0
COc1ccc(/C=N/NC(=S)NC2CCS(=O)(=O)C2)cc1 (configuration not stated) | 19 | -1 | 0 | -2 | -1 | 0
CCOc1ccc(NC(=O)Nc2cccnc2)cc1 | 61* | 7 | 1 | 1 | -1 | 2
Cc1cccc(C(=O)O/N=C(\N)c2ccc(Cl)cc2)c1 | 55* | 5 | 0 | 5.6* | 1.0* | 1
Cc1ccc(CCNC(=O)C2CC(c3ccccc3[N+](=O)[O-])=NO2)cc1 (configuration not stated) | 10 | 2 | 0 | 2 | 0 | 1
N#Cc1ccc(OCC(=O)Nc2nc(-c3cccnc3)cs2)cc1 | 49* | 1 | 1 | 0 | 0 | -1
C=CCN1C[C@H](COC(=O)CSc2ccccc2)Oc2cccc(F)c2S1(=O)=O | nt | -1 | 0 | 1 | -1 | nt
O=C1/C(=C\Nc2ccc(Cl)cc2)CCN1c1ncccn1 | 52* | 3 | 1 | 1 | 0 | 2
Cc1ccc(NC(=O)c2ccc(OC(=O)COc3ccc(Cl)c(C)c3)cc2)cc1 | 16 | 13* | 3 | 4 | 0 | 1
CCCCn1c(N)c(N(CCOC)C(=O)CSc2ccc([N+](=O)[O-])cc2)c(=O)[nH]c1=O | 0 | -1 | -1 | -1 | 0 | -1
Cc1cccc(Nc2nc(-c3ccncc3)cs2)c1 | 54* | 11* | 1 | 3 | 0 | 0
CCOCC(=O)Nc1c(C(=O)Nc2ccc(OC)cc2OC)oc2ccccc12 | 67* | -1 | 1 | -2 | -2 | -1
Cc1cc(C)c2c(c1)CC(C)(C)CC2=O | nt | 2 | 0 | -1 | -1 | 0
Cc1ccc(NC2=CC(=O)CC(c3ccco3)C2)c(N)c1 (configuration not stated) | 21 | 11* | 4 | 4 | 1.6* | 3
COc1cccc(/C(=N/O)C2CC2c2ccc(Cl)cc2)c1 (configuration not stated) | -5 | 3 | 0 | -3 | -2 | 0
CCN(c1ccc(NC(=O)COC(=O)c2ccc3ccccc3n2)cc1)C(C)C | 29 | 5 | 0 | 5 | 0.9* | -1

From PubChem
